# PubChem BioAssay (NCATS)
# Several values for one entry are separate records, joined by “and”; a condition that tells them apart may be missing. Identical values can stand only once. Results filed as inconclusive are left out. Entries that show only a call come without a potency. Activity calls are given as the source filed them. Unless noted, the call rests on the fitted dose curve.
# Columns and labels:
# [1] = qHTS for Inhibitors of the Functional Ribonucleoprotein Complex (vRNP) of Lassa (LASV) Arenavirus: LASV Primary Screen - GLuc reporter signal (AID 1347082; calls by dose curve; tested in HEK293 reporter line; further: series mostly up to about 57 µM; nearly all actives have a fitted effect of over 60% in size)
# [2] = qHTS for Inhibitors of the Functional Ribonucleoprotein Complex (vRNP) of Lymphocytic Choriomeningitis Arenaviruses (LCMV): Viability assay - alamar blue signal for LCMV Primary Screen (AID 1347085; calls by dose curve; tested in HEK293 reporter line; further: nearly all actives have a fitted effect of over 80% in size; further: potency means the concentration at half of the fitted maximal effect)
# [3] = target: Nucleoprotein (Lymphocytic choriomeningitis virus (strain Armstrong)) (UniProt P09992); assay: qHTS for Inhibitors of the Functional Ribonucleoprotein Complex (vRNP) of Lymphocytic Choriomeningitis Arenaviruses (LCMV): LCMV Primary Screen - GLuc reporter signal (AID 1347086); further: nearly all actives have a fitted effect of over 70% in size; further: potency means the concentration at half of the fitted maximal effect
# Sequence of Nucleoprotein (Lymphocytic choriomeningitis virus (strain Armstrong)) (P09992 whole entry, looked up): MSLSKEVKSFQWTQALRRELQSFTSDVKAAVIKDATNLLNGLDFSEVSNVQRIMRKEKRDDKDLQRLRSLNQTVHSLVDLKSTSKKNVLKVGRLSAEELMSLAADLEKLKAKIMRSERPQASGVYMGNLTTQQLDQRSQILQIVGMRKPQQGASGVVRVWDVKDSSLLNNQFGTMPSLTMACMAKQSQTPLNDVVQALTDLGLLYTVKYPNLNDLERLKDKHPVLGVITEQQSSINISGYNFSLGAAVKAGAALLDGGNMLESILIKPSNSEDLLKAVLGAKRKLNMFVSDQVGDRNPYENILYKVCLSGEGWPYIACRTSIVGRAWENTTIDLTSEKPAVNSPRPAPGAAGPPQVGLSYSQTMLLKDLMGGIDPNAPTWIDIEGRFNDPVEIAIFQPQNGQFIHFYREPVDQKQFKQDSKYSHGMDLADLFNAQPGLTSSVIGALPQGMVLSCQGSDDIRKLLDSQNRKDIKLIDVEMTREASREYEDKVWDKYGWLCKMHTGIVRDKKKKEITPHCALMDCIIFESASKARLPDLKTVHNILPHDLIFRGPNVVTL
# [4] = qHTS for Inhibitors of the Functional Ribonucleoprotein Complex (vRNP) of Lassa (LASV) Arenavirus: Viability assay - alamar blue signal for LASV Primary Screen (AID 1347083; calls by dose curve; tested in HEK293 reporter line; further: nearly all actives have a fitted effect of over 80% in size; further: potency means the concentration at half of the fitted maximal effect)
# [5] = qHTS of pediatric cancer cell lines to identify multiple opportunities for drug repurposing: Primary screen for DAOY cells (AID 1347090; active means well fitted curve in the direction sought with a large enough effect; an effect the other way counts as inactive or inconclusive; further: series mostly up to about 46 µM; nearly all actives have a fitted effect of over 55% in size)
# Outline: (§1)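 Cell viability, CellTiter-Glo luminescence; 500-1,000 cells/well, 8- or 11-point titration, 48 h compound exposure at 37 degrees C, 5% CO2. Controls: DMSO neutral, bortezomib 2.3 µM final as positive.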
# [6] = qHTS of pediatric cancer cell lines to identify multiple opportunities for drug repurposing: Primary screen for SJ-GBM2 cells (AID 1347091; active means well fitted curve in the direction sought with a large enough effect; an effect the other way counts as inactive or inconclusive)
# Outline: as §1
# [7] = qHTS of pediatric cancer cell lines to identify multiple opportunities for drug repurposing: Primary screen for A673 cells (AID 1347092; active means well fitted curve in the direction sought with a large enough effect; an effect the other way counts as inactive or inconclusive; further: nearly all actives have a fitted effect of over 45% in size)
# Outline: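 Cells are plated, rested 5 h, dosed by pintool, incubated 48 h, then lysed with CellTiter-Glo and read by luminescence. DMSO is the neutral control; bortezomib at 2.3 uM final is the positive control.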
# [8] = qHTS of pediatric cancer cell lines to identify multiple opportunities for drug repurposing: Primary screen for SK-N-MC cells (AID 1347093; active means well fitted curve in the direction sought with a large enough effect; an effect the other way counts as inactive or inconclusive; further: potency means the concentration at half of the fitted maximal effect)
# Outline: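 Metabolically active cells were quantified by ATP-dependent luminescence (CellTiter-Glo, 15 min at room temperature) following 48 h treatment. Cells had been plated at 500-1,000 per well and settled for 5 h beforehand.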
# [9] = qHTS of pediatric cancer cell lines to identify multiple opportunities for drug repurposing: Primary screen for TC32 cells (AID 1347089; active means well fitted curve in the direction sought with a large enough effect; an effect the other way counts as inactive or inconclusive; further: nearly all actives have a fitted effect of over 60% in size)
# Outline: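 Measured quantity: luminescence from CellTiter-Glo, reflecting metabolically active TC32 cells following 48 h of compound. Curves came straight from multi-point titrations, with 8 or 11 points in primary and 11 in confirmatory screening.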
structure (smiles),measurement,setting,value
O=C(c1ccccc1)c1ccc2n1CCC2C(=O)O (configuration not stated),Potency,[1],inactive
same,Potency,[2],inactive
same,Potency,[3],inactive
O=C1c2c(O)ccc(O)c2C(=O)c2c(NCCNCCO)ccc(NCCNCCO)c21,Potency,[4],685 nM (active) and 891 nM (active) and 1.78 µM (active)
same,Potency,[2],1.37 µM (active) and 1.26 µM (active)
same,Potency,[3],4.32 µM (active)
N=C(N)c1ccc(OCCCCCOc2ccc(C(=N)N)cc2)cc1,Potency,[4],38.5 µM (active)
CS(=O)(=O)CCNCc1ccc(-c2ccc3ncnc(Nc4ccc(OCc5cccc(F)c5)c(Cl)c4)c3c2)o1,Potency,[4],0.432 µM (active)
same,Potency,[2],0.137 µM (active)
same,Potency,[3],0.769 µM (active)
Nc1nc2c(ncn2COC(CO)CO)c(=O)[nH]1,Potency,[1],inactive
same,Potency,[3],inactive
O=C(C1CCCCC1)N1CC(=O)N2CCc3ccccc3C2C1 (configuration not stated),Potency,[1],inactive
same,Potency,[2],inactive
same,Potency,[3],inactive
CC1=C(/C=C/C(C)=C/C=C/C(C)=C/C(=O)Nc2ccc(O)cc2)C(C)(C)CCC1,Potency,[3],8.91 µM (active)
CCC1=C[C@@H]2CN(C1)Cc1c([nH]c3ccccc13)[C@@](C(=O)OC)(c1cc3c(cc1OC)N(C)[C@H]1[C@@](O)(C(=O)OC)[C@H](OC(C)=O)[C@]4(CC)C=CCN5CC[C@]31[C@@H]54)C2,Potency,[4],inactive
same,Potency,[2],inactive
same,Potency,[3],inactive
CC(C)CC(N(C)C)C1(c2ccc(Cl)cc2)CCC1 (configuration not stated),Potency,[1],inactive
same,Potency,[2],inactive
same,Potency,[3],inactive
same,Potency,[5],inactive
same,Potency,[6],inactive
same,Potency,[7],inactive
CC(C)n1c(C=C[C@H](O)C[C@H](O)CC(=O)O)c(-c2ccc(F)cc2)c2ccccc21,Potency,[4],2.43 µM (active)
same,Potency,[2],7.69 µM (active)
same,Potency,[3],21.7 µM (active)
Cc1ccc(S(=O)(=O)NC(=O)NN2CC3CCCC3C2)cc1 (configuration not stated),Potency,[2],inactive
same,Potency,[3],inactive
O=C1Cc2cc(CCN3CCN(c4nsc5ccccc45)CC3)c(Cl)cc2N1,Potency,[4],inactive
same,Potency,[2],inactive
same,Potency,[3],inactive
COc1ccc(Cc2nccc3cc(OC)c(OC)cc23)cc1OC,Potency,[4],inactive
same,Potency,[2],inactive
COc1cc(NCc2ccc3nc(N)nc(N)c3c2C)cc(OC)c1OC,Potency,[1],inactive
same,Potency,[3],inactive
NC1[C@H]2CN(c3nc4c(cc3F)c(=O)c(C(=O)O)cn4-c3ccc(F)cc3F)C[C@@H]12 (some centres not stated),Potency,[1],inactive
same,Potency,[3],inactive
CNC(=O)N1N=C(c2ccc(N)cc2)c2cc3c(cc2CC1C)OCO3 (configuration not stated),Potency,[6],inactive
same,Potency,[8],9.35 µM (active)
CN(C)CCN(C)CCc1ccc(Cl)c(Cl)c1,Potency,[2],21.7 µM (active)
same,Potency,[9],inactive
same,Potency,[5],inactive
same,Potency,[6],inactive
same,Potency,[7],inactive
CS(=O)c1ccc(-c2nc(-c3ccc(F)cc3)c(-c3ccncc3)[nH]2)cc1 (configuration not stated),Potency,[1],inactive
same,Potency,[2],inactive
same,Potency,[3],inactive
Nc1nc(=S)c2[nH]cnc2[nH]1,Potency,[4],17.2 µM (active)
COc1cc(Nc2c(C#N)cnc3cc(OCCCN4CCN(C)CC4)c(OC)cc23)c(Cl)cc1Cl,Potency,[4],1.09 µM (active)
same,Potency,[3],inactive
